Source: PubChem BioAssay AID628 (Vanderbilt High Throughput Screening Facility, 2007)
The whole screen tested about 64,000 compounds, of which about 2,200 (3.4%) were called active. The list comes from a sample in which actives are over-represented; it also holds similar structures and randomly drawn compounds. A number with no mark means an inactive call.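 Rule for the calls: active = calcium fluorescence response, raw or row-and-column corrected B-score, differing from the plate sample mean either way at a set confidence level, mostly lower; inactive = the rest.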

target: Muscarinic acetylcholine receptor M1 (Rattus norvegicus) (UniProt P08482); assay: antagonists of rat M1 muscarinic receptor (AID 628); conditions: CHO-M1 cells, Fluo-4 calcium, ACh EC80 antagonist mode; at 10 µM; hits give low values
Sequence (P08482 whole entry, looked up): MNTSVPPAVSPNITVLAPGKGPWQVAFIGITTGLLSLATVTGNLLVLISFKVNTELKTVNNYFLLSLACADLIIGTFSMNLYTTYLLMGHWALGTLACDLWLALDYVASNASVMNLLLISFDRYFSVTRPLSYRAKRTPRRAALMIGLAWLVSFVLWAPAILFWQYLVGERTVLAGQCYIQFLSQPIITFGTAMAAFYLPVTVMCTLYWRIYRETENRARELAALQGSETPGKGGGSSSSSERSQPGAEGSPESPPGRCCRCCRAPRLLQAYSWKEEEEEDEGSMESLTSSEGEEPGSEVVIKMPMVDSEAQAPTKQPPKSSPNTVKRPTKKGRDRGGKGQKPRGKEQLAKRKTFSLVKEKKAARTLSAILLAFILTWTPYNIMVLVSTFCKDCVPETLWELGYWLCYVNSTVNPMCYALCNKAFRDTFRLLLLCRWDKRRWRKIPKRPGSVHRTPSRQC

| SMILES | B-score |
| --- | --- |
| CCCCN=C(N)/C(C(=O)OCC)=C(\O)c1ccc(OC)cc1 | 0.0185 |
| COc1ncnc2c1N=C1CC(C)(C)CC(N)=C1S2 | -3.02 (active) |
| CCOC(=O)N1CCC(NC(=O)c2ccc3nc(N4CCOCC4)sc3c2)CC1 | 0.0825 |
| COC(=O)c1ccc(NC(=O)C(C)N2C(=O)c3ccccc3C2=O)cc1 (stereo not drawn) | 0.608 |
| C=C(C)Cn1c(N2CCCC2)nc2c1c(=O)[nH]c(=O)n2C | -2.42 (active) |
| Cc1cc(NC(=O)COn2nnc3ccccc32)no1 | -0.00408 |
| Cn1c(=O)cc(OCCCC(=O)N2CCN(c3ccccn3)CC2)c2ccccc21 | -0.727 |
| O=C(CN1CCN(C2CCCCC2)CC1)Nc1ccccc1N1CCCCC1 | -0.00297 |
| COc1ccc(C(=O)N(CCN2CCOCC2)CC(=O)NC2CCCC2)cc1OC | -1.81 |
| CCOc1ccccc1C(=O)NCCCn1ccnc1 | -0.947 (active) |
| Cn1c(=NC(=O)CSCC(=O)N2CCOCC2)sc2ccccc21 | 0.949 |
| CCC(=O)Nc1sc(C(=O)N2CCCCC2)c(C)c1C#N | -0.552 |
| CC(C)CNS(=O)(=O)c1ccc(OCC(=O)Nc2ccc3c(c2)OCO3)c(Cl)c1 | 0.138 |
| CC(NC(=O)COc1ccccc1)C(=O)NC1=NCCS1 (stereo not drawn) | -0.755 |
| CCCCCn1c(SCCC(C)C)nc2c1c(=O)[nH]c(=O)n2C | -0.348 |
| CC(=O)C1=C(O)C(=O)N(c2ccc(S(N)(=O)=O)cc2)C1c1ccccc1F (stereo not drawn) | -0.56 |
| Cn1c(=NC(=O)C2CC2)sc2cc(F)cc(F)c21 | -2.24 |
| CCC/C(O)=C1\C(=O)CC(C)(C)CC1=Nc1ccccc1OC | -1.93 (active) |
| Cc1ccc(-n2nc3cc(Cl)c(NC(=O)c4ccco4)cc3n2)cc1 | 0.0365 |
| O=S(=O)(CCc1nc2ccccc2o1)c1ccc(Cl)cc1 | -2.24 (active) |
| Cc1ccc(Nc2nc(CSc3nnnn3-c3ccccc3)cc(=O)[nH]2)cc1 | -0.208 |

| SMILES | B-score |
| --- | --- |
| CC1CCC(NS(=O)(=O)c2ccc3c(c2)n(C)c(=O)c(=O)n3C)CC1 (stereo not drawn) | -0.853 |
| COc1ccc(CCNC(=O)CCCCn2c(=O)[nH]c3ccccc3c2=O)cc1OC | -0.359 |
| O=C1CC(Cc2ccccc2)C(=O)N1c1ccc(Cl)cn1 (stereo not drawn) | -0.406 |
| COCCN(C(=O)CCC(=O)Nc1ccccn1)C(C(=O)NCCC(C)C)c1ccc(OC)cc1 (stereo not drawn) | -2.46 (active) |
| Cc1cc2c(cc1C)NC(c1ccccn1)C1=C(CC(C)(C)CC1=O)N2 (stereo not drawn) | 2.52 (active) |
| CC(=O)N1C(=O)C2(Nc3ccccc3N2)c2ccccc21 | -0.00551 |
| CCCN1C2=C(C(=O)CCC2)C(c2ccc(O)c(Br)c2)C2=C1CCCC2=O | 0.273 |
| CCOc1ccc(-c2nnn(CC(=O)N3CCN(c4ccc(OC)cc4)CC3)n2)cc1OCC | 0.00223 |
| CCN1CCCC1CNc1ncnc2c1[nH]c1ccc(F)cc12 (stereo not drawn) | 0.215 |
| CCCCC(CCC(=O)Nc1ccc(C(=O)OCC)cc1)C(=O)O (stereo not drawn) | 0.867 |
| COC(=O)Nc1ccc(S(=O)(=O)N(C)CC(F)(F)C(F)F)cc1 | 0.467 |
| CC(=O)Nc1ccc(NC(=O)CN2CCCC(C)C2)c(Cl)c1 (stereo not drawn) | -1.15 |
| CCOc1ccc(-c2nnc(-c3ccco3)o2)cc1 | 0.158 |
| COC(=O)c1ccc(NC(=O)CN(c2ccc(C)cc2)S(=O)(=O)c2c(C)n[nH]c2C)cc1 | -1.39 (active) |
| C=C(Br)Cn1c(CCCC)nc2ccccc21 | 0.344 |
| Cc1cccc(NC(=O)CSc2nnc(NC(=O)CN3CCOCC3)s2)c1 | -0.445 |
| CCC1(C)Cc2c(sc3nc4n(c(=O)c23)CCCS4)CO1 (stereo not drawn) | -1.1 (active) |
| Cc1cc(NC(=O)COc2ccc(Cl)cc2Cl)n(CCC#N)n1 | -0.163 |
| CCn1c(=N)c(C(=O)NCCCOC)cc2c(=O)n3cccc(C)c3nc21 | -0.808 |
| CCS(=O)(=O)N1CCC(C(=O)N2CCN(c3ccccc3)CC2)CC1 | -0.14 |
| COc1cc2cc(CN(CCN3CCCC3)C(=O)Nc3ccccc3Cl)c(=O)[nH]c2cc1OC | -0.424 |

| SMILES | B-score |
| --- | --- |
| Cc1ccc2oc(=O)c3cnn(CC(=O)N4CCN(c5ccccn5)CC4)c3c2c1 | 0.00225 |
| Cc1ccc(C)n1-c1ccncc1 | -0.0105 |
| CCCCNc1nc2c(c(=O)n(C)c(=O)n2C)n1Cc1cccc(OC)c1 | -0.0697 |
| Cc1ccc(C(=O)NC2CC(C)(C)NC(C)(C)C2)c(C)c1 | 0.35 |
| COc1ccccc1OCCC(=O)OCC(=O)NC(=O)NC(C)(C)C | -0.989 |
| CCCCOCCCNC(=O)c1ccccc1OCC | 0.466 |
| CCn1c(SCC(=O)Nc2cc(C)ccc2C)nnc1-c1cnccn1 | 0.583 |
| CCOC(=O)C1CCN(C(=O)c2oc3ccc(S(=O)(=O)N4CCCCCC4)cc3c2C)CC1 | -0.942 |
| CCc1ccc(-c2nnn(Cc3nn[nH]n3)n2)cc1 | 0.0832 |
| COc1ccccc1N1CCN(C(=O)c2ccc(S(=O)(=O)N3CCCCC3)cc2)CC1 | -1.54 |
| COc1ccc(S(=O)(=O)NC(CC(=O)NCc2ccccc2OC)c2ccco2)cc1 (stereo not drawn) | -0.297 |
| O=C1NC(Nc2nc3ccccc3s2)(C(F)(F)F)C(=O)N1C1CCCCC1 (stereo not drawn) | -3.66 (active) |
| CCOC(=O)N1CCN(C(=O)C2CCCN(c3ncnc4c3sc3cccc(F)c34)C2)CC1 (stereo not drawn) | -6.95 (active) |
| N#Cc1c(NC(=O)CCCN2C(=O)c3ccccc3C2=O)oc(-c2ccccc2)c1-c1ccccc1 | 2.29 (active) |
| COc1ccccc1Cc1nc(-c2ccc(C)cc2)no1 | 0.115 |
| CC1CCCN(Cc2nc3c(c(=O)n(C)c(=O)n3C)n2Cc2cccc3ccccc23)C1 (stereo not drawn) | 0.779 |
| Cn1c(=NC(=O)c2ccco2)sc2cccc(F)c21 | 0.839 |
| CC(=O)OC(C(=O)NC1CCCCC1)c1ccccc1 (stereo not drawn) | 0.565 |
| CCc1ccc2oc(=O)cc(CN3CCCCC3C)c2c1 (stereo not drawn) | -0.803 |
| O=C(NCc1ccc(Cl)cc1)c1cc2c(nc3sccn32)s1 | -0.593 |
| O=C(CN1C(=O)CSc2ncccc21)N1CCOCC1 | -0.0388 |
